Screening data deposited in PubChem by National Center for Advancing Translational Sciences (NCATS).
PLK1 PBD block – qHTS for Inhibitors of PLK1-PDB (polo-like kinase 1 - polo-box domain): Primary Screen; Serine/threonine-protein kinase PLK1 (Homo sapiens), P53350; Plk1 PBD binding of FITC phosphopeptide, fluorescence polarization; Potency, µM, inactives show max response, negative = inhibition, most hits filed as inhibitors; actives 2.8% (n = 360,000); note: potency is the fitted concentration of half-maximal effect; series mostly up to about 57 µM; nearly all actives have a fitted effect of over 65% in size
Target sequence (P53350 whole entry, looked up, the tested form may be a part): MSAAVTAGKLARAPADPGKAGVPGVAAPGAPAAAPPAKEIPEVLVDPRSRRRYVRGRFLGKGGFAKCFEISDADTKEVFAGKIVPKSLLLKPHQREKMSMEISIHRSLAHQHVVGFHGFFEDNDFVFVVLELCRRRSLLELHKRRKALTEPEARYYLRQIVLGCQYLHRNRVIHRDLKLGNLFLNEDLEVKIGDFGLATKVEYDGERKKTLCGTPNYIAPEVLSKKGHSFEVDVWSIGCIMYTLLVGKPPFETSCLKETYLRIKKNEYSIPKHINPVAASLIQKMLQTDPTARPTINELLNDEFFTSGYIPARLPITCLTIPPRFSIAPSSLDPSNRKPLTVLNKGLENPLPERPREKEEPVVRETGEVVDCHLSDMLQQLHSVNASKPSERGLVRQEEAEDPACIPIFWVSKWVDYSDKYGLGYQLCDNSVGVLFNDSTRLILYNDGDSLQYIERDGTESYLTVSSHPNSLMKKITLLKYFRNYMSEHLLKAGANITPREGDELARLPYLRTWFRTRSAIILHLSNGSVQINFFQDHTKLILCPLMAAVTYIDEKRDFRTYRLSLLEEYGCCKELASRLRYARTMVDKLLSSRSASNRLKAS
CCT chaperon mod – High-Throughput Screening for Modulators of Cytosolic Chaperonin Activity; activity change, % (test concentration not listed), hits read low; purified chaperonin ATPase assay, HTRF ADP detection, 30 min; actives 0.3% (n = 360,000); in the data active = activity change below about -30%
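We incubate TRiC, 40 or 20 nM final, with library compounds at 76 uM and 10 uM ATP for 30 min at 37 °C. ADP formed is detected with Transcreener HTRF reagents after 30 min at room temperature.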
G9a inh – qHTS Assay for Inhibitors of Histone Lysine Methyltransferase G9a; Histone-lysine N-methyltransferase EHMT2 (Homo sapiens), Q96KQ7; G9a H3K9 monomethylation, AlphaScreen, 2 h; Potency, µM (highest dose often 102 µM), without a hit: at the highest dose activity, negative = inhibition, most hits filed as inhibitors; actives 8.8% (n = 350,000); AID 504332, 2011; note: potency is the fitted concentration of half-maximal effect; nearly all actives have a fitted effect of over 75% in size
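Readings reflect AlphaScreen signal from monomethyl-H3K9 antibody detection. HMT at 20 nM; substrate b-H3K9 500 nM; cofactor SAM 20 uM; 2 h RT reaction; compounds tested as titrations in qHTS with 15 min preincubation.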
Mm-Cpn inhibitor – Inhibitors of TCP-1 ring complex (TRiC) of Methanococcus maripaludis (MmCpn): qHTS | Potency, µM (highest dose often 76.9 µM), for the others: at the top dose activity, negative = inhibition, usual class: inhibitors | actives 0.031% (n = 330,000) | AID 504842, 2011 | purified Mm-Cpn ATPase, ADP Transcreener TR-FRET | Chaperonin Mm-Cpn (Methanococcus maripaludis); note: potency is the fitted concentration of half-maximal effect; nearly all actives have a fitted effect of over 80% in size
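Reaction buffer contained 30 mM Tris pH 7.4, 100 mM KCl, 5 mM MgCl2 and 1 mM DTT. Mm-CPN (25 nM final) hydrolysed 10 uM ATP over 30 min at 37°C; ADP was read by HTRF.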
VDR inh – Inhibitors of the vitamin D receptor (VDR): qHTS. Vitamin D3 receptor (Homo sapiens), P11473. VDR-SRC2-3 peptide fluorescence polarization, 2 h. Potency, µM, for the others: max response, negative = inhibition, hits mostly inhibitors. actives 0.93% (n = 400,000); note: potency is the fitted concentration of half-maximal effect
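Fluorescence polarization assay measuring small-molecule disruption of VDR binding to the coregulator peptide SRC2-3. Compounds were pin-transferred (23 nl) into the reagent mix and incubated 2 h at room temperature before reading.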
Sfp inh – qHTS Assay for Inhibitors of Bacillus subtilis Sfp phosphopantetheinyl transferase (PPTase). 4'-phosphopantetheinyl transferase ffp (Bacillus subtilis), Q9F4F7. Biochemical Sfp PPTase activity, qHTS. Potency, µM, for the others: largest response in the series, negative = inhibition, hits mostly inhibitors. actives 3.5% (n = 310,000);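 note: the enzyme is Sfp with the accession as filed and its product quenches rhodamine fluorescence; potency is the fitted concentration of half-maximal effect; 0% = enzyme reaction without inhibitor and -100% = no enzyme wells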
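Compounds were incubated with enzyme (final 15 nM) for 15 min at room temperature before substrate addition started the reaction. Fluorescence at 525 nm excitation, 598 nm emission was recorded immediately and after 30 minutes.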
* hit, by the source's call; ? = inconclusive; / = no result shown; ! = not active in a repeat; [ ] = dose if it differs, or a comment. Only some compounds are listed: those with a hit (about 10% of all), similar ones and a draw of the others. Unless noted, calls come from the whole dose curve; as a rule, active = well fitted curve in the direction sought with a large enough effect; inconclusive = small, poorly fitted or top-dose-only effect, or another doubt; inactive = no such curve, though single readings can be large; an effect the other way counts as inactive or inconclusive. Unless noted, % is set by controls: 0 for no effect and ±100 for the full control effect.

SMILES	PLK1 PBD block	CCT chaperon mod	G9a inh	Mm-Cpn inhibitor	VDR inh	Sfp inh
Clc1ccccc1CN1CCC(Cc2ccccc2)CC1	2%	-2	10µM*	0%	0%	-23%
O=c1c(-c2cccs2)nc2cncnc2n1C1CC1	/	/	-4%[12.7 µM]	/	1%	7%
CCCNC(=O)c1ccc(N2CCC3(CC2)CC(c2cccc(Br)c2)=NO3)c([N+](=O)[O-])c1	-15%	0	79µM*	3%	3%	-1%
COC(=O)c1sc(NC(=O)C(C)C)c(C(=O)OC)c1C	1%	1	-37%[59 µM]	?	-3%	16%
COc1ccc2nc3cc(Cl)ccc3c(Nc3cc(C(C)C)c(O)cc3C)c2c1	7%	1	-26%[59 µM]	-6%	-13%	50µM*
Cn1c(SCc2n[nH]c(=S)n2-c2ccccc2)nnc1-c1ccccc1	-5%	-1	8.9µM*	-1%	-1%	-11%
O=C(COc1ccc(C(=S)N2CCOCC2)cc1Cl)Nc1ccccc1Cl	?	0	7.1µM*	-2%	-4%	20µM*
COCCCn1c(SCC(=O)NCc2ccco2)nc2sc3c(c2c1=O)CCC3	-11%	0	50µM*	1%	6%	?
Cc1ccc(C)c(NC(=O)Nc2ccc3c(c2)OCO3)c1	0%	-5	5%[12.7 µM]	-13%	4%	0%
O=c1ccc(NS(=O)(=O)c2ccccc2Cl)cn1Cc1ccc(Cl)c(Cl)c1	-6%	1	28µM*	-3%	16µM*	15%
S=C1SCN(CCc2ccccc2)CN1CCc1ccccc1	-14%	0	/	/	/	/
O=C(CCNC(=O)c1ccco1)NCc1ccc(F)cc1	-2%	-1	/	1%	-29%	/
COCCn1c(-c2ccccc2)csc1=Nc1cccnc1	-11%	0	40µM*	1%	19%	6%
O=C1/C(=C/c2cccs2)SC(=S)N1CC(=O)N1CCCCC1CCO (configuration not stated)	-17%	-1	71µM*	0%	6%	-11%
O=C(Cc1cccc(C(F)(F)F)c1)Nc1ccccc1	24µM*	-28	/	1%	-2%	0%
Cc1cc(C(=O)NNc2cc(Cl)ccc2Cl)no1	1%	-2	-22%	0%	31%	15%
CC(C)(C)c1ccc(O)c(N=Cc2cc(Br)ccc2O)c1	3%	-1	1.8µM*	-2%	-5%	50µM*
COc1ccc2nc(NC(=O)c3cc(=O)c4ccccc4o3)sc2c1	/	/	-32%[59 µM]	/	8%	/
CCN(CC)C(=S)S	/	/	?	/	?	45µM*
CCCCc1c(C)nc2ccccc2c1SCCC(=O)O	?	1	50µM*	-6%	4%	23%
CC(=O)OC[C@@H]1O[C@H](C/C=N\O[C@@H](C)CN2CCCc3nc(C)c(C)cc32)C=C[C@@H]1OC(C)=O	/	/	/	/	/	-7%
O=C(CCN1C(=O)c2ccc([N+](=O)[O-])cc2C1=O)Nc1ccc(O)cc1C(=O)O	-9%	-2	50µM*	2%	-5%	?
COc1cccc(-c2nc(CS(=O)(=O)CC(=O)Nc3cccc(C(C)=O)c3)c(C)o2)c1	24µM*	2	14%	-6%	?	12%
Cc1cc2nn(-c3ccc(F)cc3)nc2cc1NC(=O)c1cccc2c(Cl)cccc12	/	/	-5%[59 µM]	/	-17%	/
CCOC(=O)CCC(NC(=O)c1cncc(O)c1)C(=O)OCC (configuration not stated)	4%	-1	?	-3%	-2%	-22%
SMILES	PLK1 PBD block	CCT chaperon mod	G9a inh	Mm-Cpn inhibitor	VDR inh	Sfp inh
ON=Cc1ccnc2ccccc12	0%	-3	/	/	/	/
CC1(C)C(=O)N(c2ccccc2Cl)C(=O)c2ccccc21	-10%	-1	79µM*	0%	9%	2%
O=C(O)CCN1C(=O)CC(N2C(=O)/C(=C/c3ccc(Cl)cc3)SC2=S)C1=O (configuration not stated)	24µM*	1	?	4%	-23%	0%
CCOC(=O)c1cc2c(=O)n3cccc(C)c3nc2n(Cc2ccco2)c1=NC(=O)c1cccnc1	-14%	0	8%[12.7 µM]	-3%	-17%	25µM*
CCCCCC(=O)Nc1cccc(C2=NOC3(C2)C[C@H](C(N)=O)N(C(=O)[C@H]2CCC(=O)N2)C3)c1 (some centres not stated)	-11%	1	6%[59 µM]	2%	-3%	11%
N=c1n(Cc2ccc(Cl)cc2)c2ccccc2n1CC(O)COc1ccccc1 (configuration not stated)	-10%	-22	?	-4%	5%	-4%
O=C(Nc1ccccc1N1CCCCC1)C1CCN(S(=O)(=O)c2ccccc2C(F)(F)F)CC1	1%	0	-27%[59 µM]	4%	-11%	/
Cc1noc(/C=C/c2ccccc2F)c1S(=O)(=O)N1CCC(C(=O)Nc2ccc(C#N)cc2)CC1	/	/	-4%[59 µM]	/	1%	/
Cc1c(C(=O)OCC(C)C)[nH]c2c1C(=O)CC(c1ccco1)C2 (configuration not stated)	-10%	0	40µM*	0%	-14%	40µM*
COc1cc(/C=N/NC(=O)C(C)Nc2n[nH]c(=O)[nH]c2=O)cc(OC)c1O (configuration not stated)	-7%	-1	35µM*	-1%	-19%	-6%
O=c1c2ccccc2nc2ccc(NCc3ccco3)nn12	-9%	1	-12%[59 µM]	-1%	1%	40µM*
O=S(=O)(Nc1cc(Br)cc2cccnc12)c1cccc2ccccc12	/	/	/	/	1%	/
COC(=O)c1c(/N=C/N(C)C)sc2c1CCN(c1ncc(C(F)(F)F)cc1Cl)C2	0%	0	?	-3%	-4%	1%
CC(=O)Nc1nc2ccccc2n1Cc1ccc(Cl)cc1	?	0	44%[12.7 µM]	0%	12%	8%
O=C(c1ccccc1)c1ccc(OCC(O)CN2CCCCC2)cc1 (configuration not stated)	0%	0	11%[59 µM]	1%	-3%	1%
O=C(NNC(=S)NC(=O)c1cccs1)c1ccc(O)cc1	-8%	2	40µM*	-1%	4%	13%
Cc1cccc(CNC(=O)c2ccc(C)c(-n3c(C)nc4cccnc43)c2)c1	/	/	-28%[59 µM]	/	4%	/
c1coc(-c2nnc3sc(C4CCCCC4)nn23)c1	11µM*	0	?	-1%	-18%	35µM*
Cc1cc(C)n2ncc(C(=O)Nc3ccc(Cl)c(Cl)c3)c2n1	?	0	40µM*	-3%	-18%	-26%
Cc1ccc(S(=O)(=O)n2nc(C)c(S(=O)(=O)N3CCCCC3)c2C)cc1	2%	0	45µM*!	-1%	11%	22%
Cc1cc2cc(CN(Cc3nnnn3C3CCCCC3)CC3CCCO3)c(=O)[nH]c2cc1C (configuration not stated)	-7%	0	?	-1%	-3%	50µM*
COc1ccc2nc(C)cc(SCC(=O)OC(C)C)c2c1	?	0	31%	3%	14%	18%
